± gives the standard deviation of the averaged measurements. Whole data set: some 33,000 sequences, median “E-score (dimensionless, -0.5 to 0.5)” near -0.046, cut for the highest 2% near 0.36. Only a selection was taken, and the highest values are over-represented in it overall.
What follows are sequences tested on T1, SpTbr T-box DNA-binding domain (GST fusion) (assay: PBM E-score of 8-mer (E-score (dimensionless, -0.5 to 0.5)); Tbr is Tbrain of the sea star Patiria miniata (Pm) or the sea urchin Strongylocentrotus purpuratus (Sp); higher = stronger binding preference). Details: the construct has about 5 more residues each side.
T1 sequence: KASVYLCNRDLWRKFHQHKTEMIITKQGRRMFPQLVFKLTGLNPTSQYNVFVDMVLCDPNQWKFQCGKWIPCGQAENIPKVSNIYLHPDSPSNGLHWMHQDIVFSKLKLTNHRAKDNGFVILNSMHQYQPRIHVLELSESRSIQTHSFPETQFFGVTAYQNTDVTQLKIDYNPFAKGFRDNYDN
Method: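 Universal protein-binding microarray (Agilent AMADID 016060, 60-bp probes with a 35-bp variable region) incubated with 200 nM GST-fused Strongylocentrotus purpuratus Tbr T-box DNA-binding domain (residues 362-554) in PBS pH 7.5. Scored for every ungapped 8-mer (given with its reverse complement) as E-score (range -0.5 to 0.5; >0.45 counts as bound) and Z-score of median probe intensity. Two replicate arrays (datasets 1 and 2).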
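Note: protein at 200 nM in PBS on universal double-stranded arrays.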

Sequence | PBM E-score of 8-mer
GTTGACAA | 0.389 ± 0.016
CTAGTTTA | -0.132 ± 0.14
AATGCGAT | 0.0396 ± 0.031
ACCCTCGG | -0.124 ± 0.045
CCTCACAA | 0.233 ± 0.0063
GACCAGTC | -0.333 ± 0.075
AAGAGTAT | -0.163 ± 0.024
CTTTAAGC | -0.136 ± 0.004
ACGTGTCG | 0.362 ± 0.015
GCTGTTCC | -0.0355 ± 0.05
AAGTGGTA | 0.083 ± 0.018
ACACGCCA | 0.205 ± 0.0044
AGATGTGC | 0.161 ± 0.011
CCTGGAGC | -0.16 ± 0.026
ATCACATC | 0.109 ± 0.02
TCCTATCA | -0.0124 ± 0.0011
AAACCTGT | 0.0331 ± 0.12
AACAACAC | 0.373 ± 0.013
TCACCTAA | 0.301 ± 0.018
CACCTTAA | 0.387 ± 0.004
AGGTGCTG | 0.4215 ± 0.0039
CTTCCAGA | -0.22 ± 0.011

Sequence | PBM E-score of 8-mer
CCTCCATC | -0.0262 ± 0.042
AACACACT | 0.211 ± 0.022
ACAGAACA | -0.0577 ± 0.043
CTGGCACC | 0.367 ± 0.018
GAGGTGTA | 0.418 ± 0.014
CGCACCGC | 0.228 ± 0.031
AACGTGTG | 0.4114 ± 0.0041
CCCCAGCC | -0.0674 ± 0.013
ATTGACAG | 0.102 ± 0.07
AGAAGTAT | -0.0503 ± 0.0051
ATGGACAA | 0.101 ± 0.003
CAGTATTC | -0.193 ± 0.092
GATGCGCA | 0.014 ± 0.028
AAGTGCGA | 0.483 ± 0.0069
CGGCGCGA | 0.3178 ± 0.00058
GGTGAACA | -0.0711 ± 0.04
CGGTGCCA | 0.119 ± 0.02
GCAATCGC | 0.212 ± 0.0066
CGGTGCTA | 0.258 ± 0.035
ACCACACC | 0.369 ± 0.029
ATGCTCCG | -0.0668 ± 0.061
CCACCTAG | 0.183 ± 0.046

Sequence | PBM E-score of 8-mer
ATACAGGG | -0.276 ± 0.015
TGACGTAA | -0.098 ± 0.019
CGCCTTGA | 0.159 ± 0.083
GTCTCAGA | -0.0914 ± 0.014
CGGGTGCC | 0.18 ± 0.0043
CGCAGAGA | -0.217 ± 0.082
GGAGCTGA | -0.203 ± 0.042
AATCACAA | 0.212 ± 0.018
ATATGTCG | 0.139 ± 0.047
AGAGGAGA | -0.116 ± 0.043
CCGTGAAC | 0.353 ± 0.0099
TAGTGTCA | 0.395 ± 0.032
ATGGGGAG | -0.243 ± 0.051
AGGTGAGG | 0.4113 ± 0.0021
GCGACAAC | 0.369 ± 0.007
GCACTTCC | 0.326 ± 0.017
AAGAGGTA | -0.272 ± 0.035
CACATTCA | 0.21 ± 0.041
AGTTCGCG | 0.296 ± 0.038
CTGCGAAC | 0.365 ± 0.0088
GGCAACAC | 0.3658 ± 0.00072
GGTGGCAA | 0.4 ± 0.011

Sequence | PBM E-score of 8-mer
CCCAAATC | -0.108 ± 0.11
CGAGGTCA | 0.0539 ± 0.041
GGTGTTGA | 0.4631 ± 0.0038
AGTTCACG | 0.338 ± 0.049
AGTGTGGG | 0.399 ± 0.018
TATTCGGA | -0.284 ± 0.034
GGCTCTCA | 0.0783 ± 0.047
CCGCGAAC | 0.338 ± 0.0083
ATCCTGTA | -0.104 ± 0.036
ATTTCACC | 0.0204 ± 0.024
AACCTCCA | -0.135 ± 0.018
GACGTGAC | 0.235 ± 0.032
AAAGTGCG | 0.337 ± 0.006
AATGGCCT | -0.0378 ± 0.026
CACCTCAG | 0.376 ± 0.0075
GGGGTGTA | 0.167 ± 0.062
GCTGCGAC | 0.137 ± 0.059
ATCGTTGC | -0.00439 ± 0.021
CGATAGTA | -0.122 ± 0.091
CCGCGACG | 0.0384 ± 0.061

From the supplement of paper PMC4166925
